We go through 25 molecules from PubChem BioAssay (NCATS).

A number with no mark means an inactive call. Activity calls are given as the source filed them. No rule for the calls is given here. Some results are limits rather than exact numbers.
Potency is read from the fitted curve at half-maximal effect.

The experiment concerns HIV-1 nucleocapsid protein NCp7 (binding to TG oligonucleotide). As to the kind of experiment: HIV Nucleocapsid (AID 346).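 Also: potency is for inhibitors that block NC binding and lower polarization.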 The settings on record: HIV-1 NC / fluorescein-TGTGTGTG probe, fluorescence polarization. An outline of the steps: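 Inhibition of nucleocapsid binding to single-stranded 5'-TGTGTGTG probe (10 nM) was measured by fluorescence polarization after 1 hr at room temperature with 100 nM protein under high-salt, zinc-containing, reducing conditions.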
On the technique in general: Polarisation of emitted light reports the rotation of a fluorescent probe.
For the molecule `CCNc1ncc2nc(CCc3ccccc3)c(=O)n(Cc3cccc(OC)c3)c2n1`, the Potency is greater than 20 µM.

As to `O=c1c(-c2cccc(Cl)c2)nc2cncnc2n1-c1ccccc1`, the Potency was greater than 20 µM.

Turning to `O=C(Nc1cccc(F)c1)N1CCC2(CC1)CCN(C(=O)c1cnccn1)CC2`, the Potency was greater than 20 µM.

For `CNc1cc(-c2c(C)noc2C)ncn1`, the Potency is greater than 20 µM.

`COc1ccc(NC(=O)N2CC3(CCN(S(=O)(=O)c4ccccc4)CC3)C2)cc1`: the Potency is greater than 20 µM.

For the molecule `COc1ccc(C(=O)N2CCC3(CCCN(c4ccncc4)C3)CC2)cc1`, the Potency was greater than 20 µM.

For the molecule `O=c1c(-c2ccccc2)nc2cnc(N3CCNCC3)nc2n1C1CC1`, the Potency is greater than 20 µM.

As to `COc1ccc2[nH]cc(CCNc3ncnc4ccc(-c5cccc(C#N)c5)cc34)c2c1`, the Potency is greater than 20 µM.

With `Cc1noc(C)c1-c1nc(Nc2ccncc2)c2ccccc2n1`, the Potency is greater than 20 µM.

Consider `COc1cccc(Cn2c(=O)c(-c3ccc(Cl)cc3)nc3cnc(OC)nc32)c1`, for which the Potency was greater than 20 µM.

On to `COCCn1c(=O)c(CCc2ccccc2)nc2cnc(N3CCN(C)CC3)nc21`, for which the Potency is greater than 20 µM.

With `N#Cc1cccc(-c2nc(NCc3cccs3)c3ccccc3n2)c1`, the Potency was greater than 20 µM.

As to `COc1ccccc1CCn1c(=O)c(-c2ccc(F)c(F)c2)nc2cncnc21`, the Potency was greater than 20 µM.

For the molecule `CCNc1ncc2nc(-c3ccccc3)c(=O)n(C[C@H]3CCCO3)c2n1`, the Potency was greater than 20 µM.

In the case of `COc1ccccc1CNc1nc(-c2ccc(C(=O)N(C)C)cc2)nc2ccccc12`, the Potency is greater than 20 µM.

With `O=C(c1csnn1)N1CCC[C@@]2(CCN(c3cccc(-c4ccccc4)c3)C2)C1`, the Potency was greater than 20 µM.

As to `CC(=O)N1CCC[C@@]2(CCN(c3ncccn3)C2)C1`, the Potency is greater than 20 µM.

Turning to `COc1cccc(Nc2ncc3nc(-c4cccs4)c(=O)n(-c4ccccc4)c3n2)c1`, the Potency was 6.57 µM (active).

As for `c1ccc(CNc2ncnc3ccc(-c4ccc5c(c4)OCO5)cc23)cc1`, the Potency was greater than 20 µM.

For the molecule `N#Cc1ccccc1-c1ccc2ncnc(NCCN3CCOCC3)c2c1`, the Potency is greater than 20 µM.

Regarding `Cn1c(=O)c(CCc2ccccc2)nc2cnc(N3CCOCC3)nc21`, the Potency is greater than 20 µM.

For the molecule `Cc1cccc(CNc2nc(-c3cccnc3)nc3ccccc23)c1`, the Potency is greater than 20 µM.

`CCNc1ncc2nc(-c3cccs3)c(=O)n(Cc3ccc(F)cc3)c2n1`: the Potency was greater than 20 µM.

In the case of `COc1cccc(-c2ccc3ncnc(NCCN4CCOCC4)c3c2)c1`, the Potency is greater than 20 µM.

Regarding `O=C(c1ccncc1)N1CCC2(CC1)CN(c1ccccc1)C2`, the Potency was greater than 20 µM.
